Pol iota inh – inhibitors of human DNA polymerase iota. Pol iota fluorescent replication assay, 10 min. Potency, µM (titrated, usually from 115 µM), most hits filed as inhibitors. hit rate 1% among 390,000. AID 588590
Target sequence (Q9UNA4 whole entry, looked up): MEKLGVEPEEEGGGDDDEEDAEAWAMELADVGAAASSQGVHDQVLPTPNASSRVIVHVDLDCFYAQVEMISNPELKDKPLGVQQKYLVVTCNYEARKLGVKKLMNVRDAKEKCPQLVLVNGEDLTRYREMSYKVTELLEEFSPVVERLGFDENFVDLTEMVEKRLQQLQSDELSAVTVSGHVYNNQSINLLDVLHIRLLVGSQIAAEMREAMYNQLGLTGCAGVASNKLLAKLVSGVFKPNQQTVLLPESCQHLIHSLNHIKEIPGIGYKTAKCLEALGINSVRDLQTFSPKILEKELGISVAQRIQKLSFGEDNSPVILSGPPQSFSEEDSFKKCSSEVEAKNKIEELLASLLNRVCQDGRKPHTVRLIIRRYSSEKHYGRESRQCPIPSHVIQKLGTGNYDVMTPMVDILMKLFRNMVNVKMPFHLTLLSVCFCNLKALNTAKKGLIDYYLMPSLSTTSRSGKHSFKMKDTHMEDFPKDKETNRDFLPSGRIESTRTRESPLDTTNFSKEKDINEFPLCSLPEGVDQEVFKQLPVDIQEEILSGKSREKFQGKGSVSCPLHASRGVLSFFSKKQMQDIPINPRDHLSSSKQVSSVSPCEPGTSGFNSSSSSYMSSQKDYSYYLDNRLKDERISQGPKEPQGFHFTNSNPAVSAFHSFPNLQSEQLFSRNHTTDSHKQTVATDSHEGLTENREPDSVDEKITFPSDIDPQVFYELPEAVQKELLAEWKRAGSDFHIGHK
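Pol iota at 10 nM preincubated 15 min with compounds at room temperature; reaction started with fluorescent substrate, 50 nM final. Fluorescence read kinetically at 0 and 10 min; buffer-only wells as negative control.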
PI5P4Ka inh – inhibitors of human PI5P4K alpha; P48426; PI5P4Kalpha enzyme, ADP-Glo luminescence, 60 min; active compounds read low; max response, %; hit rate 1.2% among 330,000; active means max response of -50% or lower; inconclusive means between -30% and -50%; inactive means -30% or higher; further: value at the top dose of about 77 µM
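ADP-Glo luminescence end-point after a 60 min room-temperature kinase reaction. PI5P4Kalpha and substrate in HEPES pH 7.4 buffer with EGTA, 0.1% CHAPS and 5% DMSO; ATP at 5 microM final.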
FEN1 inhibitor – inhibitors of human flap endonuclease 1 | Recombinant FEN1 flap cleavage, fluorescence, 15 min | AID 588795 | P39748 | hit rate 0.35% among 390,000 | Potency, µM (top dose mostly 114 µM), most hits filed as inhibitors; further: nearly all actives have a fitted effect of over 65% in size
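Recombinant FEN1 (10 nM) was preincubated with pin-transferred compounds for 15 min at room temperature, then flap DNA substrate (50 nM final) was added. Plates were read at 0 and 15 min, and normalized concentration–response data were fitted to a four-parameter Hill equation.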
Pol beta inh – DNA polymerase beta (human) inhibition. Potency, µM (highest dose often 114 µM), usual class: inhibitors. hit rate 1.3% among 340,000. AID 485314. Pol beta primer extension/strand displacement, fluorescence kinetic. P06746
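Kinetic readout of DNA synthesis with strand displacement by Pol beta. Compound and 10 nM enzyme sit 15 min at room temperature; 50 nM substrate starts the reaction, read immediately and at 10 min.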
Pol eta inh-1 – inhibitors of human DNA polymerase eta; Q9Y253; recombinant Pol eta, fluorescent DNA replication assay; Potency, µM (titrated, usually from 114 µM), most hits filed as inhibitors; hit rate 1.2% among 390,000; AID 588591
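Pol eta (10 nM) was preincubated with compounds for 15 min at room temperature, after which fluorescent replication substrate (50 nM final) was added to start the reaction. Fluorescence was read kinetically at 0 and 10 min.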
Pol kappa inh-1 – inhibitors of human DNA polymerase kappa | AID 588579 | purified Pol kappa, fluorescent DNA synthesis assay, 10 min | Potency, µM (highest dose often 107 µM), most hits filed as inhibitors | hit rate 0.53% among 400,000
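Inhibition of 10 nM Pol kappa is measured by a fluorescent read-out at 0 and 10 min following addition of 50 nM substrate (final), with a 15-min room-temperature compound preincubation.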
TbPGK inh – TbPGK inhibition, hit validation | shares compounds with Pol kappa inh-1 | TbPGK coupled GAPDH assay, Kinase-Glo luminescence | Potency, µM (top dose mostly 57.5 µM), usual class: inhibitors | hit rate 79% among 500 | AID 686980; further: nearly all actives have a fitted effect of over 65% in size
POLI cherry-pick – Inhibitors of human DNA polymerase iota, confirmation; shares compounds with Pol kappa inh-1; Pol iota primer extension, TAMRA/BHQ fluorescence; Potency, µM, usual class: inhibitors; hit rate 77% among 1,500; AID 720496
GALK confirm – confirmation of human galactokinase (GALK) inhibitors. hit rate 70% among 150. shares compounds with Pol eta inh-1. Potency, µM (titrated, usually from 115 µM), usual class: inhibitors. purified GALK, Kinase-Glo ATP depletion luminescence
GALK redox cs – redox cycling activity in phenol red-HRP assay. shares compounds with Pol eta inh-1. Phenol red-HRP H2O2 redox cycling, absorbance 600 nm. Potency, µM (highest dose often 115 µM), actives largely listed as inhibitors. hit rate 40% among 150
HEK293 tox – counter-screen for GALK inhibitors: HEK293 cell cytotoxicity | shares compounds with Pol eta inh-1 | HEK-293 viability, ATP luminescence (CellTiter-Glo), 24/48 h | Potency, µM (series often up to 46.1 µM), hits mostly inhibitors | hit rate 10% among 170 | AID 2547
Pol kappa inh-2 – Pol kappa (human) inhibition, cherry-pick confirmation; hit rate 76% among 920; Potency, µM, usual class: inhibitors; shares compounds with Pol eta inh-1; purified Pol-kappa, fluorescent strand-displacement substrate
Pol eta inh-2 – confirmation of human DNA polymerase eta inhibitors; hit rate 64% among 2,600; Potency, µM, hits mostly inhibitors; shares compounds with Pol eta inh-1; Pol eta primer extension, TAMRA/BHQ fluorescence, 10 min
Each line names hits and unclear results; the compound was inactive in the other large screens (follow-up assays come after a bar, where shown). Hits are enriched below; roughly 2.8% of the tested compounds scored in any of these assays. Unless noted, the call rests on the fitted dose curve; in most records, active means well fitted curve in the direction sought with a large enough effect; inconclusive means small, poorly fitted or top-dose-only effect, or another doubt; inactive means no such curve, though single readings can be large; an effect the other way counts as inactive or inconclusive.

Cc1cccc(NC(=O)Cn2cc(C(=O)C3CC3)c3ccccc32)c1C	Pol iota inh inconclusive, Pol beta inh inconclusive
N=C1/C(=C/c2ccc(OC(=O)c3ccco3)cc2)C(=O)N=C2SC=CN12	PI5P4Ka inh inconclusive, Pol beta inh inconclusive, Pol eta inh-1 inconclusive
N#Cc1c(Oc2cccc(OS(=O)(=O)CCCC(F)(F)F)c2)cccc1C(F)(F)F	none (no result: Pol iota inh, PI5P4Ka inh, FEN1 inhibitor, Pol beta inh, Pol eta inh-1)
O=C1NC(=O)N(c2ccccc2)C(=O)/C1=C/c1ccc2c(c1)Cc1ccccc1-2	none (no result: Pol iota inh, PI5P4Ka inh, FEN1 inhibitor, Pol eta inh-1, Pol kappa inh-1)
c1nc[n]([Sn]([CH]2CCCCC2)([CH]2CCCCC2)[CH]2CCCCC2)n1	none (no result: Pol iota inh, PI5P4Ka inh, FEN1 inhibitor, Pol beta inh, Pol eta inh-1)
C=CCN1CCc2cccc3c2C1Cc1ccc(O)c(O)c1-3 (centres undefined)	none (no result: PI5P4Ka inh, FEN1 inhibitor)
O=C1NC(=O)N(c2ccc(Cl)cc2)C(=O)/C1=C\c1ccc(Sc2nc3ccccc3[nH]2)o1	Pol iota inh inconclusive, PI5P4Ka inh -87, FEN1 inhibitor 79µM, Pol beta inh 22µM, Pol eta inh-1 18µM, Pol kappa inh-1 20µM | POLI cherry-pick 38 | Pol kappa inh-2 15 | Pol eta inh-2 27
O=C=NCCCCN=C=O	none (no result: Pol iota inh, PI5P4Ka inh, FEN1 inhibitor, Pol beta inh, Pol eta inh-1)
CC(C)c1ccc(C(c2c(O)c3ccccc3oc2=O)c2c(O)c3ccccc3oc2=O)cc1	Pol eta inh-1 22µM (no result: Pol iota inh, FEN1 inhibitor, Pol beta inh, Pol kappa inh-1) | POLI cherry-pick inconclusive | Pol kappa inh-2 38 | Pol eta inh-2 inconclusive
Cc1ccc(/C=C2\C(=O)NC(=S)N(c3cccc(F)c3)C2=O)o1	Pol iota inh inconclusive, PI5P4Ka inh -77, FEN1 inhibitor inconclusive, Pol eta inh-1 7.1µM, Pol kappa inh-1 32µM | POLI cherry-pick 34 | Pol eta inh-2 17
Cc1cc(/C=C2\C(=O)NC(=O)N(c3ccc(F)cc3)C2=O)c(C)n1-c1ccc(C(=O)O)cc1	Pol iota inh inconclusive, PI5P4Ka inh inconclusive, Pol eta inh-1 inconclusive
CN1CC[C@@]2(C)c3cc(O)ccc3N(C)[C@@H]12	Pol iota inh 10µM, FEN1 inhibitor inconclusive, Pol eta inh-1 inconclusive (no result: Pol beta inh) | POLI cherry-pick 60 | Pol eta inh-2 inconclusive
CCN(CCCl)c1cc(CN(C)C)cc(NC(=O)c2ccc(C(=O)Nc3cc(CN(C)C)cc(N(CC)CCCl)c3)cc2)c1	Pol iota inh 28µM, PI5P4Ka inh inconclusive, FEN1 inhibitor inconclusive, Pol eta inh-1 11µM, Pol kappa inh-1 inconclusive (no result: Pol beta inh) | POLI cherry-pick 24 | Pol kappa inh-2 0.53
CCOc1ccc(Nc2ncnc3c2nnn3Cc2ccccc2)cc1	Pol iota inh inconclusive
C[n+]1c2cc(N)ccc2cc2ccc(N)cc21	Pol iota inh 7.94µM, PI5P4Ka inh inconclusive, FEN1 inhibitor 8.91µM, Pol eta inh-1 44.7µM, Pol kappa inh-1 22.4µM (no result: Pol beta inh) | POLI cherry-pick 9.47 | Pol kappa inh-2 7.52 | Pol eta inh-2 30.1
Cc1ccc(C(=O)Nc2ccc(S(=O)(=O)N3CCC(c4nc5ccccc5s4)CC3)cc2)cc1	none (no result: PI5P4Ka inh)
COc1ccc2nc(NC(=O)c3nc(S(=O)(=O)Cc4cccc(C)c4)ncc3Cl)sc2c1	Pol iota inh inconclusive, Pol beta inh 31.6µM, Pol eta inh-1 79.4µM, Pol kappa inh-1 inconclusive (no result: PI5P4Ka inh) | POLI cherry-pick 75.2 | Pol eta inh-2 inconclusive
CC[C@H](C)[C@H](NC(=O)[C@@H](N)Cc1ccc(O)cc1)C(=O)NCC(=O)N[C@@H](CO)C(=O)N[C@@H](CCCN=C(N)N)C(N)=O	none (no result: Pol iota inh, PI5P4Ka inh, FEN1 inhibitor, Pol beta inh, Pol eta inh-1)
Cc1ccc(N2C(=O)NC(=O)/C(=C\c3cc(C)n(-c4cc(C(=O)O)cc(C(=O)O)c4)c3C)C2=O)cc1	Pol iota inh 8.9µM, PI5P4Ka inh -52, FEN1 inhibitor 56µM, Pol eta inh-1 7.9µM, Pol kappa inh-1 inconclusive | TbPGK inh inconclusive | Pol kappa inh-2 17 | Pol eta inh-2 38
Cc1c(C(c2ccc(F)cc2)c2c(O)c3ccccc3oc2=O)c(=O)n(-c2ccccc2)n1C (centres undefined)	none
O=C1C(=O)c2ccccc2-c2ccccc21	Pol iota inh 0.708µM, Pol beta inh inconclusive, Pol eta inh-1 2.51µM | TbPGK inh 4.11µM | GALK confirm 1.88µM | GALK redox cs 0.841µM | HEK293 tox 7.05µM

From PubChem
